Inconclusive results are not listed. Activity calls are given as the source filed them. Rule for the calls, unless noted: active = hit-call score of the fitted dose curve at least 0.9, where 1 is the maximum; inactive = score below 0.9.
Legend:
[1] = ACEA_ER_80hr: ACEA Biosciences xCELLigence Real-Time Cell Analysis on Estrogen Receptor Agonism for Proliferation (AID 2282667; active = hit-call score of the fitted dose curve at least 0.9, where 1 is the maximum); settings: T47D proliferation, impedance (xCELLigence), 80 h
Procedure, shortened: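 Estrogen-driven proliferation is captured as electrode impedance in T47D cells 80 h after compound addition. Test articles ran at 8 concentrations, 1:4 dilutions from 100 uM final, in two replicate plates.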

[2] = ATG_CRE_CIS: Attagene CIS-FACTORIAL HepG2 Assay for human cAMP Responsive Element (CRE) binding protein 3 (AID 2282926); settings: HepG2 CRE cis-reporter, Attagene multiplexed mRNA; actives raise or lower the signal
Procedure, shortened: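 Transfected HepG2 were treated for 24 hours, then RNA was extracted and reporter cDNA amplified with sequence-specific primers. Labelled fragments were separated by capillary electrophoresis, and the CRE signal was fitted bidirectionally with DMSO as baseline.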

[3] = molecular target: CCAAT/enhancer-binding protein beta (Homo sapiens) (UniProt P17676); test: ATG_C_EBP_CIS: Attagene CIS-FACTORIAL HepG2 Assay for human CCAAT/Enhancer Binding Protein (C/EBP) beta (AID 2282927); settings: HepG2 Attagene cis-factorial transcription factor reporter; actives raise or lower the signal
Procedure, shortened: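 RT-PCR/capillary electrophoresis fluorescence of reporter mRNA, 24 h post-dose, in HepG2 cells carrying transfected cis-promoter reporter units. Bidirectional curve fitting against DMSO baseline captures gain or loss of signal.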

[4] = ATG_CMV_CIS: Attagene CIS-FACTORIAL HepG2 Assay for human CMV (Internal Marker) (AID 2282928); settings: HepG2 CMV promoter reporter, transcription factor profiling; actives raise or lower the signal;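 note: endpoint acts as a background internal control marker rather than a target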
Procedure, shortened: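 After transient transfection of HepG2 with reporter transcription units driven by cis-regulatory promoters, cells receive test chemical for 24 h. Labeled reporter amplicons, digested with HpaI, are sized and quantified by capillary electrophoresis against DMSO.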

[5] = ATG_DR4_LXR_CIS: Attagene CIS-FACTORIAL HepG2 Assay for human Liver X Receptor (LXR), DR4 submotif (AID 2282929); settings: HepG2 Attagene DR4 cis-reporter, mRNA transcription; actives raise or lower the signal
Procedure, shortened: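 HepG2 cells transiently transfected with cis-promoter-driven multiplexed reporter units (DR4 element) were dosed for 24 h. Reporter mRNA was quantified by RT-PCR, fluorescent primer extension, HpaI digestion and capillary electrophoresis; bidirectional fitting versus DMSO baseline.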

[6] = molecular target: Aryl hydrocarbon receptor (Homo sapiens) (UniProt P35869); test: ATG_Ahr_CIS: Attagene CIS-FACTORIAL HepG2 Assay for human Aryl Hydrocarbon Receptor (Ahr) (AID 2282930); settings: HepG2 AhR cis-factorial reporter transcription; actives raise or lower the signal
Procedure, shortened: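 HepG2 cells transiently transfected with cis-element-driven multiplexed reporter transcription units; endogenous transcription factor activity measured as reporter mRNA 24 h after dosing. RT-PCR, 6-FAM labelling, HpaI digestion, capillary electrophoresis; bidirectional fitting versus DMSO baseline.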

[7] = ATG_AP_1_CIS: Attagene CIS-FACTORIAL HepG2 Assay for human Activator Protein 1 (AP-1) (AID 2282931); settings: HepG2 Attagene cis-factorial AP-1 reporter mRNA; actives raise or lower the signal
Procedure, shortened: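 HepG2 cells transiently transfected with cis-element-driven multiplex reporter units; 24 h compound exposure. Reporter mRNA quantified by RT-PCR, FAM-labelled fragments resolved by capillary electrophoresis; bidirectional fit versus DMSO baseline.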

[8] = ATG_AP_2_CIS: Attagene CIS-FACTORIAL HepG2 Assay for human Activator Protein 2 (AP-2) (AID 2282932); settings: HepG2 AP-2 cis-reporter, Attagene transcription factor profiling; actives raise or lower the signal
Procedure, shortened: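 HepG2 cells were transiently transfected with multiple cis-promoter reporter transcription units and dosed for 24 h. Reporter mRNA was measured by RT-PCR with capillary electrophoresis fluorescence; bidirectional fits relative to DMSO baseline.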

[9] = ATG_BRE_CIS: Attagene CIS-FACTORIAL HepG2 Assay for human Bone Morphogenetic Protein (BMP) Response Element (BRE) (AID 2282933); settings: HepG2 BMP response element reporter, Attagene transcription factor profiling; actives raise or lower the signal
Procedure, shortened: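 After a 24 h chemical treatment, transiently transfected HepG2 cells were lysed for RNA; reporter transcripts were quantified by fluorescent RT-PCR and capillary electrophoresis, normalised to DMSO.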

[10] = molecular target: Retinoic acid receptor alpha (Homo sapiens) (UniProt P10276); test: ATG_DR5_RAR_CIS: Attagene CIS-FACTORIAL HepG2 Assay for human Retinoic Acid Receptor Alpha (RARE), DR5 submotif (AID 2282934); settings: HepG2 Attagene cis-factorial RARE DR5 reporter, mRNA; actives raise or lower the signal
Procedure, shortened: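 HepG2 cells transiently transfected with multiplexed reporter units under cis (DR5 RARE) promoters, so endogenous transcription factor activity is measured. After 24 h compound exposure, reporter mRNA is quantified by RT-PCR with fluorescent labelling and capillary electrophoresis; bidirectional fitting versus DMSO.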

[11] = molecular target: Transcription factor E2F1 (Homo sapiens) (UniProt Q01094); test: ATG_E2F_CIS: Attagene CIS-FACTORIAL HepG2 Assay for human E2F Transcription Factor 1 (AID 2282935); settings: HepG2 Attagene cis-reporter, E2F reporter RNA transcripts; actives raise or lower the signal
Procedure, shortened: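 HepG2 cells transiently transfected with multiplexed cis-element reporter units, dosed for 24 h. Reporter mRNA measured by RT-PCR, 6-FAM primer-extension labeling, HpaI digestion and capillary electrophoresis; bidirectional fit versus DMSO baseline.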

[12] = ATG_E_Box_CIS: Attagene CIS-FACTORIAL HepG2 Assay for human Enhancer Box (E-box) (AID 2282936); settings: HepG2 E-box cis-reporter transcription, actives raise or lower the signal
Procedure, shortened: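 HepG2 cells transiently transfected with multiplexed cis-element reporter units sensing endogenous transcription factor activity; 24 h compound exposure. Reporter mRNA measured by RT-PCR, 6-FAM primer extension, HpaI digestion and capillary electrophoresis; bidirectional fit versus DMSO.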

[13] = ATG_M_61_CIS: Attagene CIS-FACTORIAL HepG2 Assay for M61 Transcription Factor (Internal Marker) (AID 2282937); settings: HepG2 Attagene CIS-FACTORIAL M61 internal marker reporter; actives raise or lower the signal
Procedure, shortened: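 HepG2 cells transiently transfected with cis-element-driven multiple reporter transcription units, dosed for 24 h. Reporter mRNA measured by RT-PCR, 6-FAM primer-extension labelling, HpaI digestion and capillary electrophoresis; bidirectional fit versus DMSO baseline.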

[14] = ATG_EGR_CIS: Attagene CIS-FACTORIAL HepG2 Assay for human Early Growth Response 1 (EGR1) (AID 2282938); settings: HepG2 Attagene CIS-FACTORIAL EGR reporter mRNA; actives raise or lower the signal
Procedure, shortened: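 HepG2 cells transiently transfected with cis-promoter-driven multiplexed reporter transcription units; reporter mRNA measured 24 h after compound dosing by RT-PCR, 6-FAM primer extension, HpaI digestion and capillary electrophoresis. Bidirectional fit versus DMSO baseline.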

[15] = ATG_M_19_CIS: Attagene CIS-FACTORIAL HepG2 Assay for M19 Transcription Factor (Internal Marker) (AID 2282939); settings: HepG2 Attagene CIS-FACTORIAL M19 internal marker reporter; actives raise or lower the signal
Procedure, shortened: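 In this multiplexed cell assay, transiently transfected HepG2 reporter units report endogenous transcription-factor activity; after 24 hours of treatment, labelled reporter cDNA fragments are quantified by capillary electrophoresis and fitted bidirectionally against DMSO.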

[16] = ATG_ERE_CIS: Attagene CIS-FACTORIAL HepG2 Assay for Estrogen Response Element (ERE) (AID 2282940); settings: HepG2 ERE cis-reporter, Attagene RNA transcript; actives raise or lower the signal
Procedure, shortened: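 Measuring endogenous transcription factor output, the assay doses transfected HepG2 cells for 24 hours and quantifies reporter transcripts by fluorescent RT-PCR and capillary electrophoresis, with DMSO as baseline.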

[17] = ATG_Ets_CIS: Attagene CIS-FACTORIAL HepG2 Assay for human Erythroblast Transformation Specific (ETS) (AID 2282941); settings: HepG2 ETS cis-reporter transcription, actives raise or lower the signal
Procedure, shortened: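 Human HepG2 hepatoma cells were transiently transfected with promoter-driven reporter constructs and treated for 24 hours. Reporter transcripts were quantified by RT-PCR with fluorescent primer extension; bidirectional curve fitting used DMSO as reference.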

[18] = ATG_FoxO_CIS: Attagene CIS-FACTORIAL HepG2 Assay for human Forkhead box O (FoxO) (AID 2282943); settings: HepG2 Attagene cis-reporter, FoxO element, mRNA; actives raise or lower the signal
Procedure, shortened: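 HepG2 cells transiently transfected with cis-promoter-driven multiple reporter transcription units; 24 h after chemical dosing, reporter mRNA quantified by RT-PCR, fluorescent primer extension, HpaI digestion and capillary electrophoresis. Bidirectional fitting versus DMSO baseline.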

[19] = ATG_GATA_CIS: Attagene CIS-FACTORIAL HepG2 Assay for human GATA Binding Protein (AID 2282944); settings: HepG2 GATA cis-element reporter, Attagene multiplex mRNA; actives raise or lower the signal
Procedure, shortened: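 Measures endogenous transcription factor-driven reporter mRNA in HepG2 cells transiently carrying cis-regulated constructs. 24 h dosing; RNA via oligo(dT) reverse transcription, PCR, HpaI digestion, capillary electrophoresis; fitted relative to DMSO.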

[20] = molecular target: Hepatocyte nuclear factor 3-beta (Homo sapiens) (UniProt Q9Y261); test: ATG_FoxA2_CIS: Attagene CIS-FACTORIAL HepG2 Assay for human Forkhead box A2 (FOXA2) (AID 2282942); settings: HepG2 cis-reporter transcription factor activity, 24 h; actives raise or lower the signal
Procedure, shortened: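 HepG2 cells transiently transfected with multiple cis-regulated reporter transcription units, dosed for 24 h. Reporter mRNA measured by RT-PCR, 6-FAM labelling, HpaI digestion and capillary electrophoresis; bidirectional fitting against DMSO baseline.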

Chain of Retinoic acid receptor alpha (Homo sapiens) (P10276 whole entry, looked up): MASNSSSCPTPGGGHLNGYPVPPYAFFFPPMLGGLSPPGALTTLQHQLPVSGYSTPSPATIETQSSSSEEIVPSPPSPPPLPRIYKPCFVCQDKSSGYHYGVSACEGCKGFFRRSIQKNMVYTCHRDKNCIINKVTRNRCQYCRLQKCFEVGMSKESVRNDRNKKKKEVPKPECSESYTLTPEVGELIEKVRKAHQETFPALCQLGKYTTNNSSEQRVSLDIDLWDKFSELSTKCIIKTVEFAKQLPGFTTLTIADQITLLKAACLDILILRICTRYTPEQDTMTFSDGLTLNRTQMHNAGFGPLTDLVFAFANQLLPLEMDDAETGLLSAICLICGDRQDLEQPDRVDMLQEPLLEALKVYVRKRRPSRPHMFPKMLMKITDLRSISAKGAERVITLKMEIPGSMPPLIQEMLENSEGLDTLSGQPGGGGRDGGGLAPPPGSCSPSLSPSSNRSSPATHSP
Chain of CCAAT/enhancer-binding protein beta (Homo sapiens) (P17676 whole entry, looked up): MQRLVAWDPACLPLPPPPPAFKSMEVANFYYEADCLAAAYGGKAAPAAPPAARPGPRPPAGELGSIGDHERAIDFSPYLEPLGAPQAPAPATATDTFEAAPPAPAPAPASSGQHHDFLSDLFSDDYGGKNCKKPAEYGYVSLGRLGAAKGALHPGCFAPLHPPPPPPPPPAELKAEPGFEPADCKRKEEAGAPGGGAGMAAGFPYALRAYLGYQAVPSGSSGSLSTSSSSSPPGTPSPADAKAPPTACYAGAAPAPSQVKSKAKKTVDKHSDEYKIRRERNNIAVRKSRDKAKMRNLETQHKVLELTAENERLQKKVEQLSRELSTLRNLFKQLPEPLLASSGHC
Chain of Transcription factor E2F1 (Homo sapiens) (Q01094 whole entry, looked up): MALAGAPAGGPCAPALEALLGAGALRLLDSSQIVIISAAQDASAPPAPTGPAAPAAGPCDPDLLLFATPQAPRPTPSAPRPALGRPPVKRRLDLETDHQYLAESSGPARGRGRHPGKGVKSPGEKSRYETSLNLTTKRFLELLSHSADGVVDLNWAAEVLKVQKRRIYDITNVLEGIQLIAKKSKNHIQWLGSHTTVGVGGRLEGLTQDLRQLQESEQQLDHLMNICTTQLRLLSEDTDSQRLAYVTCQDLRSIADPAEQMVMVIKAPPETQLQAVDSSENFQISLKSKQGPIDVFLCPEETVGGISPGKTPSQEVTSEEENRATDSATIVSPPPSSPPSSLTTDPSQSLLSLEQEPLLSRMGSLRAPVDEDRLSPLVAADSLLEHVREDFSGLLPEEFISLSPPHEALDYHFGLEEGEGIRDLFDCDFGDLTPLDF
Chain of Aryl hydrocarbon receptor (Homo sapiens) (P35869 whole entry, looked up): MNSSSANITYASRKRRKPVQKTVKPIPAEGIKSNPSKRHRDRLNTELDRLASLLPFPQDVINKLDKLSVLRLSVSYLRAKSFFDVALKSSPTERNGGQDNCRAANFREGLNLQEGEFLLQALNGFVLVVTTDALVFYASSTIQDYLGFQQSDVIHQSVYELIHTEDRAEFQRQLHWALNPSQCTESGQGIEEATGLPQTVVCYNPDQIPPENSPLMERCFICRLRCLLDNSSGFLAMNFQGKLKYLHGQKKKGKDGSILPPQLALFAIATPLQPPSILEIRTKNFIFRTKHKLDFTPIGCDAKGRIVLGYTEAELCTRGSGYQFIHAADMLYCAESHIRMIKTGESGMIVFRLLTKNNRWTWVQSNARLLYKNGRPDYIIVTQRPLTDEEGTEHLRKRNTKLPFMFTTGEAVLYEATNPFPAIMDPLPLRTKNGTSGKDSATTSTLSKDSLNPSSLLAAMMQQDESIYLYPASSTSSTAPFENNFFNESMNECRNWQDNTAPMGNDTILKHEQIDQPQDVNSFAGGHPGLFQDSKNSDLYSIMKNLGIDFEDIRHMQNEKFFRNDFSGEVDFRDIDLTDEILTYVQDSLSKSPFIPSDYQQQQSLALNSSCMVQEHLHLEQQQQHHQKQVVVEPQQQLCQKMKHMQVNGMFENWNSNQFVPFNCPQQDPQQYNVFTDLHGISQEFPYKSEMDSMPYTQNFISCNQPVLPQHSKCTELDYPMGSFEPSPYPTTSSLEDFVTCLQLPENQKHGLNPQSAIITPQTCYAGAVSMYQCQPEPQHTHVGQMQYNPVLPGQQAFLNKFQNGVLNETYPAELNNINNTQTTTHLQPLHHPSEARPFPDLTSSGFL
Chain of Hepatocyte nuclear factor 3-beta (Homo sapiens) (Q9Y261 whole entry, looked up): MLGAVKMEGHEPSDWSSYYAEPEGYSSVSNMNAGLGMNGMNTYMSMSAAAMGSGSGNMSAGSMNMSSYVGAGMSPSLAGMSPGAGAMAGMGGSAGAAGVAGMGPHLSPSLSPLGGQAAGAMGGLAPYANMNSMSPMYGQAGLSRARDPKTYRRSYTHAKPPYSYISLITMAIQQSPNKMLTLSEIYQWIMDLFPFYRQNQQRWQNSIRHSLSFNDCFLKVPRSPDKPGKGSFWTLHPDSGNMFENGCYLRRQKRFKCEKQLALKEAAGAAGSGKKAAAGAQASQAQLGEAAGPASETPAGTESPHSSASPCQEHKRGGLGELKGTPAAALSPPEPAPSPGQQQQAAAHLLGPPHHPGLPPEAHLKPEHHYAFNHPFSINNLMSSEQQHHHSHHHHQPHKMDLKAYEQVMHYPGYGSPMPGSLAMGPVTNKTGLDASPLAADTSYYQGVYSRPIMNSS

Structure (SMILES): CCN(CCO)S(=O)(=O)C(F)(F)C(F)(F)C(F)(F)C(F)(F)C(F)(F)C(F)(F)C(F)(F)C(F)(F)F
- outcome [1]: inactive
- AC50 [2]: 28.9 µM (active)
- outcome [3]: inactive
- outcome [4]: inactive
- outcome [5]: inactive
- outcome [6]: inactive
- outcome [7]: inactive
- outcome [8]: inactive
- outcome [9]: inactive
- outcome [10]: inactive
- outcome [11]: inactive
- outcome [12]: inactive
- outcome [13]: inactive
- outcome [14]: inactive
- outcome [15]: inactive
- outcome [16]: inactive
- outcome [17]: inactive
- outcome [18]: inactive
- outcome [19]: inactive

Structure (SMILES): CC(C)(C)c1cc(CCC(=O)OCC(COC(=O)CCc2cc(C(C)(C)C)c(O)c(C(C)(C)C)c2)(COC(=O)CCc2cc(C(C)(C)C)c(O)c(C(C)(C)C)c2)COC(=O)CCc2cc(C(C)(C)C)c(O)c(C(C)(C)C)c2)cc(C(C)(C)C)c1O
- AC50 [1]: 0.173 µM (active)
- outcome [2]: inactive
- outcome [3]: inactive
- outcome [4]: inactive
- outcome [5]: inactive
- outcome [6]: inactive
- outcome [7]: inactive
- outcome [8]: inactive
- outcome [9]: inactive
- outcome [10]: inactive
- outcome [11]: inactive
- outcome [12]: inactive
- outcome [13]: inactive
- outcome [14]: inactive
- outcome [15]: inactive
- AC50 [16]: 7.29 µM (active)
- outcome [17]: inactive
- outcome [20]: inactive
- outcome [18]: inactive
- outcome [19]: inactive

Structure (SMILES): CC(C)Nc1ccc(NC(C)C)c2c1C(=O)c1ccccc1C2=O
- outcome [1]: inactive
- outcome [2]: inactive
- outcome [3]: inactive
- outcome [4]: inactive
- outcome [5]: inactive
- AC50 [6]: 3.35 µM (active)
- outcome [7]: inactive
- outcome [8]: inactive
- outcome [9]: inactive
- outcome [10]: inactive
- outcome [11]: inactive
- outcome [12]: inactive
- outcome [13]: inactive
- outcome [14]: inactive
- outcome [15]: inactive
- outcome [16]: inactive
- outcome [17]: inactive
- outcome [20]: inactive
- outcome [18]: inactive
- outcome [19]: inactive

Structure (SMILES): Cc1ccc(O)cn1
- outcome [1]: inactive
- outcome [2]: inactive
- outcome [3]: inactive
- outcome [4]: inactive
- outcome [5]: inactive
- outcome [6]: inactive
- outcome [7]: inactive
- outcome [8]: inactive
- outcome [9]: inactive
- outcome [10]: inactive
- outcome [11]: inactive
- outcome [12]: inactive
- outcome [13]: inactive
- outcome [14]: inactive
- outcome [15]: inactive
- outcome [16]: inactive
- outcome [17]: inactive
- outcome [18]: inactive
- outcome [19]: inactive

Source: PubChem BioAssay (EPA / NIEHS)
